# Source: PMC9574860, “Chemical Toolkit for PARK7: Potent, Selective, and High-Throughput” (Journal of Medicinal Chemistry, 2022)
# Hit rate of the full screen: of about 7,900 compounds, about 400 (5.1%) showed an effect of 50% or more. The sample as a whole holds a higher share of strong results than the screen did.
# Target: Parkinson's disease protein 7 (PARK7/DJ1) (human, UniProt Q99497)
# Test: primary screen, percent inhibition; read as competition with a fluorescent probe by fluorescence polarization; higher = more effect of the substance
# Settings: 100 µM
# Protocol: The screen was conducted using the conditions as described above in 1536-well plates (Corning 3724) with a reaction volume of 8 μL per well. The compound library containing 7887 covalent fragments was purchased at Enamine Ltd. and received as 100 mM DMSO stocks in 384 well LDV Echo plates (Labcyte LP-0200). Stock solutions of 0.26 μM PARK7 and 80 nM JYQ-107 were prepared. Using a Labcyte Echo550 acoustic dispenser, 8 nL of the DMSO stock solution of the library compounds was transferred from the source plates into the empty 1536-well screening plates to obtain a 100 μM final compound concentration. Next, PARK7 (6 μL, final concentration 0.2 μM) was dispensed using a Biotek MultiflowFX liquid dispenser and incubated for 2 h, followed by dispensing the probe JYQ-107 (2 μL, final concentration 20 nM). After 2 h incubation, the FP signal was recorded on a BMG Labtech PHERAstar plate reader (λex/em 480/520 nm). The relative loss of FP signal compared with reference controls was used to calculate the remaining enzyme activity.
# Parkinson's disease protein 7 (PARK7/DJ1), sequence (Q99497 whole entry, looked up): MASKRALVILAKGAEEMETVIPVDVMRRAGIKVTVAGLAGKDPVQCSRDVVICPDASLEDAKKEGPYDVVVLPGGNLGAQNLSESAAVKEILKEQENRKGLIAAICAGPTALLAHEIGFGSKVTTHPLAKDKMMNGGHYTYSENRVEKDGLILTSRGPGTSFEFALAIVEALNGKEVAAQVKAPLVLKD
row,SMILES,Inhibition %
1,O=C(CCl)NC(=O)OCc1ccccc1,33.1%
2,Cc1nc2ccccc2nc1SC1CCOC1=O (centres unmarked),70.3%
3,O=c1onc(-c2ccccn2)n1C1C=CCCC1 (centres unmarked),5.08%
4,CN(C(=O)CCl)C1CC1,-0.367%
5,CC(C)N1CCN(c2oc(-c3ccco3)nc2C#N)CC1,10%
6,C=CC(=O)Nc1cn(C)nc1C(C)C,8.9%
7,CCC(NC(=O)CCl)c1ccc(Cl)cc1 (centres unmarked),14.1%
8,Cn1c(SC2CCOC2=O)nnc1-c1ccccc1 (centres unmarked),12.6%
9,C=CC(=O)NCc1ccc(C)s1,1.04%
10,C=CC(=O)N1CCOCC1c1nnc(C(C)C)o1 (centres unmarked),10%
11,C=CC(=O)N1Cc2ccccc2OC(C)(C)C1,13.6%
12,O=C(CCl)c1ccc(Cl)s1,94.6%
13,C=CC(=O)N1Cc2cc(F)c(F)cc2C1,2.84%
14,O=C(CCl)C1CCC(F)(F)CC1,96.8%
15,Nc1cncc(S(=O)(=O)F)c1,95.6%
16,O=C(CCCl)Nc1ccc(F)cc1,5.87%
17,O=C1NC(C2CC2)C1C1CC1 (centres unmarked),6.35%
18,CC(C)CNc1oc(Cc2ccccc2)nc1C#N,6.85%
19,CCCc1cc(NC(=O)CCl)n(-c2ccccc2)n1,31.6%
20,C=CC(=O)N1CCC(CC(=O)NC)CC1,5.8%
21,O=C(CCl)Nc1ccc(Oc2ccccc2)cc1,84.2%
22,CCN(C(=O)CCl)c1ccc(F)cc1,31.3%

row,SMILES,Inhibition %
1,Cn1nccc1C12CCOCC1O2 (centres unmarked),9.22%
2,CN1CCC2(CCCN2C(=O)c2cccc(S(=O)(=O)F)c2)CC1,10.6%
3,O=C(c1cccs1)N1CCC(S(=O)(=O)F)CC1,10.8%
4,NC(=O)c1ccsc1NC(=O)CCCl,9.06%
5,O=C(CCCl)Nc1cccc(S(=O)(=O)N2CCCC2)c1,4.27%
6,CC1(C)OB(c2cccc(-n3ccnn3)c2)OC1(C)C,6.79%
7,O=C(CCl)Nc1ccc(F)cc1F,23.9%
8,O=C(CCl)NCCc1ccc(Cl)cc1Cl,23.1%
9,CN1C(=O)Cc2cc(C(=O)CCl)ccc21,83.4%
10,O=C(C=Cc1ccccc1)c1ccc(S(=O)(=O)F)cc1,10.9%
11,O=C(NCCCS(=O)(=O)F)OCc1ccccc1,95.8%
12,N#Cc1ccc(N2CC(O)CC2c2cccc(F)c2)cn1 (centres unmarked),3.63%
13,O=C(CCl)Nc1cc(C(F)(F)F)ccc1Cl,4.72%
14,Cc1nc(NS(=O)(=O)c2ccc(S(=O)(=O)F)cc2)no1,22.7%
15,O=c1onc(-c2ccccc2)n1Cc1ccncc1,1.3%
16,N#Cc1ccc(Cl)cc1N1CCC(C2OCCO2)CC1,2.51%
17,COc1ccccc1CCNC(=O)CCl,15.8%
18,CC1(C)C(=O)NC1c1ccco1 (centres unmarked),1.96%
19,O=C(Nc1cccc(S(=O)(=O)F)c1)C1(CF)CCOCC1,95.3%
20,CC1CC1C(=O)N1CCC(S(=O)(=O)F)CC1 (centres unmarked),72.2%
21,N#CSc1ccc(NC(=O)CCl)c(F)c1,72%
22,O=C(C=Cc1nccs1)N1CCc2ccccc21,14.3%

row,SMILES,Inhibition %
1,CN(Cc1ccc(F)cc1)C(=O)CCl,39.9%
2,C=CC(=O)NCC1(C)CCOCC1,4.38%
3,CC(=O)c1ccc(S(=O)(=O)F)cc1,34.9%
4,C=CC(=O)N(C)Cc1cnc(N(C)C)nc1,5.02%
5,N#Cc1ccc(C(=O)O)c(=O)[nH]1,83.7%
6,COc1ccc(-c2ccncc2)cc1B(O)O,6.7%
7,Cc1ccc(S)nc1,7.53%
8,CN(Cc1ccc(-c2ccc(Cl)cc2)o1)C(=O)CCl,79.2%
9,Cc1nn(S(=O)(=O)c2ccccc2)c(C)c1C,6.77%
10,O=C(CCl)NC(=O)c1ccc(OC(F)F)cc1,28.9%
11,COc1cc(C=C(C#N)C(N)=O)cc(Cl)c1OC(C)C,7.72%
12,Cc1ccc(C)c(Cn2cnc(C#N)n2)c1,2.61%
13,COc1ccc(S(N)(=O)=O)cc1NC(=O)CCl,2.41%
14,O=c1[nH]nc(-c2ccc(F)cc2)o1,6.22%
15,CCN(Cc1ccc2c(c1)OCCO2)C(=O)CCl,17.9%
16,Cc1nn(C)c(NS(=O)(=O)C=Cc2ccccc2)c1C,11.2%
17,O=C(CCl)Nc1ccc(Br)cc1F,71.1%
18,COC(=O)c1c(NC(=O)CCl)sc(C)c1C,10.8%
19,O=C(CCl)Nc1ccc(S(=O)(=O)N2CCCC2)cc1,85.4%
20,C=CC(=O)N1CCOC(C)(C(F)F)C1 (centres unmarked),7.7%
21,C=CC(=O)N(Cc1nc(-c2cccnc2)no1)C(C)C,22.6%
